# Source: the supplement of paper PMC11417369
# ± gives the standard deviation of the averaged measurements. Whole data set: some 25,000 sequences, median “ln(normalized median fluorescence intensity)” near 8.9, cut for the highest 2% near 10. The sample holds the highest values, similar sequences and a random draw of the others, so the mix is not that of the screen.
# Tested on: PfAP2-LT AP2 domain (GST-tagged)
# Experiment: gcPBM binding intensity (ln(normalized median fluorescence intensity)); higher = stronger DNA binding
# Summary of the method: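 DNA-binding domains from P. falciparum, fused to GST and produced in E. coli, were put on an Agilent 4 × 180k double-stranded probe array for 1 h in 1× PBS holding 1% milk, 0.2 mg/ml BSA, 0.5% salmon testes DNA and 0.03% Triton X-100. Probes were primer-extended, 36 bp long and drawn from intergenic genomic regions, with negative controls included. After Alexa488 anti-GST antibody detection and a 488 nm scan, binding intensity was set as the highest Masliner-normalised natural-log median intensity across replicate spots of either probe orientation.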
row,Sequence,gcPBM binding intensity (ln)
1,TAATGGAGAAAAAAAAAACACACGGTACATTCAAAG [CACACA_site3117],9.01 ± 0.46
2,TATATATATGGACACACACACACATATATATATATA [CACACA_site6121],10.3 ± 0.23
3,CCCACAGACGGACACACACACACACCGACACATATA [CACACA_site4356],10 ± 0.26
4,TTTAAAAAAAAAAAAAAAAATTCTACATGTAATTTA [CACACA_negctrl_site1205],7.96 ± 0.41
5,AAAAATTTGGCATACACACACACACGCACACGCACA [CACACA_site6422],10.2 ± 0.21
6,ATACAACATATATATACACACATATAATAATAATAA [CACACA_site3367],9.26 ± 0.38
7,ATCAAGCACCAACACACACACACACCCCCACCCACA [CACACA_site370],10.6 ± 0.11
8,AAAATAACGAGTCAAACACACATATATATATATATA [CACACA_site2039],10.1 ± 0.2
9,AAGCATACATCAAGCACACACACACCCACAGAGACA [CACACA_site4362],9.91 ± 0.22
10,ATATGAAGTATCGAATTAAGGGCAACAAATAAATTA [CACACA_negctrl_site1116],8.76 ± 0.57
11,AGGATACACGGACACACACACATATAGATTTATATA [CACACA_site6552],9.78 ± 0.51
12,ATACAACAAAAATAAGCACACACAAATATACATACA [CACACA_site9201],9.7 ± 0.4
13,AAATATATTATAAATTGTACGTTTATATATATTATT [XGTACX_site5110],8.69 ± 0.47
14,TTTTTTAAGTAATGAAATGATTTTCTTATAGAATAA [GTGCAC_negctrl_site395],7.96 ± 0.36
15,GGTATACGCAAGTATACACACATATATATATATATA [CACACA_site3240],10.01 ± 0.042
16,TATAAATACAGATACACACACACACCGATATATATA [CACACA_site5271],9.94 ± 0.18
17,AAAAAGAAAAAACGAAGTACAATTATAAGATTATAT [XGTACX_site410],8.86 ± 0.47
18,AAAACAAACAGACACACACACATATTTATATTTATA [CACACA_site7681],9.79 ± 0.4
19,TATTAAGAAGAAAATTCACACATTTGTACCTCTCTT [CACACA_site4822],8.86 ± 0.47
20,AAAAGATAATTATGCACACACACACCCCCACCCAAC [CACACA_site2570],10.38 ± 0.064
21,TTTTATGTTTTAAAATGTACGTGTCAATGAATAAGT [XGTACX_site6239],8.52 ± 0.42
22,GTGTAAATATAATTAGTTTCACAAAACAAATATTTA [CACACA_negctrl_site717],8.61 ± 0.42
23,TAAATATAAACACAAACACACACATATATATATATA [CACACA_site7978],10.04 ± 0.035
24,AAAAAAAAAATATATATATATATATATATATATATA [GTGCAC_negctrl_site467],10.1 ± 0.2
25,ATAATTTTATATAAATGTACATACATTTTTATTATA [XGTACX_site7368],8.61 ± 0.4
26,ATTCATTATTCACCTTGTACACAAATGATTATCGTA [XGTACX_site455],8.93 ± 0.45
27,TGCACCCACCAACACACACACAACTAAAAAATAATG [CACACA_site2566],9.71 ± 0.42
28,TACACCCATAGACACACACACACGCATAAAAAAAAA [CACACA_site8428],9.95 ± 0.55
29,TATATACATAGACACCCACACACAAAAAAAAAAAAA [CACACA_site8186],9.43 ± 0.42
